The values that follow come from PubChem BioAssay (Tox21).

The nature of test [1]: A CellTox Green Cytotoxicity Assay to monitor cytotoxicity in HepG2 cells - 8 hour (AID 1224890). Note: nearly all actives have a fitted effect of over 45% in size. The method in brief:
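Continuous culture of HepG2 cells with a membrane-impermeant DNA dye; rising fluorescence marks dead cells. Compound exposure lasted up to 40 h at 37 C, with reads every 8 h from 0 h.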

Test [2] is described as follows: qHTS assay to identify small molecule antagonists of the estrogen receptor alpha (ER-alpha) signaling pathway using the BG1 cell line in the presence of 0.1 nM 17-beta-estradiol - cell viability counter screen (AID 1259241). Note: nearly all actives have a fitted effect of over 40% in size. The method in brief:
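Estradiol-stimulated (0.1 nM) VM7Luc4E2 cells exposed to compounds 22 hr; viability measured by fluorescence of cleaved CellTiter-Fluor substrate after 30 min.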
For orientation: In qHTS, concentration-response curves come from the screen itself.

Test [3] in a line: qHTS assay to identify small molecule antagonists of the androgen receptor (AR) signaling pathway using the MDA cell line in the presence of 0.5 nM R1881 - cell viability counter screen (AID 1259242). Note: nearly all actives have a fitted effect of over 45% in size. A digest of the protocol:
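Fluorescence from CellTiter-Fluor, which reports protease activity of live cells, was read 30 min after reagent addition to MDA-kb2 cells that had been incubated 16 hr with compound and 0.5 nM R1881.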

The target of test [4] is Estrogen receptor (Homo sapiens) (UniProt P03372). Description: qHTS assay to identify small molecule antagonists of the estrogen receptor alpha (ER-alpha) signaling pathway using the BG1 cell line in the presence of 0.1 nM 17-beta-estradiol (AID 1259244). Note: nearly all actives have a fitted effect of over 50% in size. The method in brief: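 Quantitative high-throughput screen in VM7Luc4E2 cells: compound plus 0.1 nM E2 (final), 22 h, 37C, 5% CO2; ONE-Glo added, 30 min room temperature, luminescence measured.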
Chain of Estrogen receptor (Homo sapiens) (P03372 whole entry, looked up): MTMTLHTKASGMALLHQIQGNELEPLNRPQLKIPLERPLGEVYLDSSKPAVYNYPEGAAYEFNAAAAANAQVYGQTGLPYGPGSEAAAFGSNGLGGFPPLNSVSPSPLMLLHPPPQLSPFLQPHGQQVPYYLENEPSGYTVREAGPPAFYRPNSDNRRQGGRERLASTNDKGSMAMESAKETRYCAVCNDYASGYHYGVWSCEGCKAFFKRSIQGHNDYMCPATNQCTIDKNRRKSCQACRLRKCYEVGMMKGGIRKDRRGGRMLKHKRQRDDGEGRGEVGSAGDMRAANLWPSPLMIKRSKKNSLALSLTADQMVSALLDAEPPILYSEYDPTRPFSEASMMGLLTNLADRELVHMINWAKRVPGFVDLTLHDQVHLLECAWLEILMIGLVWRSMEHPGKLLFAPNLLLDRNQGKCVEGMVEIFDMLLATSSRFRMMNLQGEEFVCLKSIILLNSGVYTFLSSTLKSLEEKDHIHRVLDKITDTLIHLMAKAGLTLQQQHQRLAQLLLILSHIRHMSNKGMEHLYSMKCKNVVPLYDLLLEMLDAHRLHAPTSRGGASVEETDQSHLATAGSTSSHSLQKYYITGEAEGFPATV

A short description of test [5]: qHTS assay to identify small molecule HDAC inhibitors (AID 1259364). For activity change, negative = inhibition: top concentration of the series differs between compounds. Note: nearly all actives have a fitted effect of over 45% in size. Note: potency is the fitted concentration of half-maximal effect. The method in brief:
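Endogenous HDAC class I/II activity was measured in wild-type HCT-116 cells by HDAC-Glo luminescence after 2 h compound treatment.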

A short description of test [6]: qHTS assay to identify small molecule HDAC inhibitors - cell viability counter screen (AID 1259365). Note: series mostly up to about 92 µM; nearly all actives have a fitted effect of over 50% in size. A digest of the protocol: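 After overnight seeding at 1,500 cells per well, wild-type HCT-116 cultures took up compounds in DMSO for 2hr at 37 C. Viable cell content came from luminescence with CellTiter-Glo.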
A short description of test [7]: qHTS assay to identify small molecule agonists of the sonic hedgehog signaling (Shh) pathway - cell viability counter screen (AID 1259366). Note: nearly all actives have a fitted effect of over 50% in size. The method in brief:
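Same-well cytotoxicity read. Gli1-Luc reporter 3T3 cells; compounds 24hr, 37C/5% CO2; CellTiter-Fluor fluorescence.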

Test [8] can be described thus: qHTS assay to identify small molecule antagonists of the sonic hedgehog signaling (Shh) pathway - cell viability counter screen (AID 1259367). Note: nearly all actives have a fitted effect of over 55% in size. A digest of the protocol:
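Seed 3T3 Gli1-Luc cells at 2,000 per well; incubate 4 hr; add compound in DMSO, then conditioned medium; incubate at 37C with 5% CO2; add CellTiter-Fluor after 23 hr; read fluorescence 1 hr later.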

Test [9] can be described thus: qHTS assay to identify small molecule phospholipidosis (PLD) inducers (AID 1259344; active = well fitted curve in the direction sought with a large enough effect; an effect the other way counts as inactive or inconclusive). The method in brief:
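Quantitative HTS in HepG2: compound plus LipidTOX Red dye for 24 h, paraformaldehyde fixation with Hoechst 33342, widefield high-content imaging; amiodarone as positive and DMSO as negative control.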

A number with no mark means an inactive call. Inconclusive results are not listed. Activity calls are given as the source filed them. Unless noted, calls come from the whole dose curve; as a rule, active = well fitted curve in the direction sought with a large enough effect in the repeat runs; inconclusive = weak or mixed curves; inactive = no such curve, though single readings can be large; an effect the other way counts as inactive or inconclusive.
% is set by controls: 0 for no effect and ±100 for the full control effect.

Turning to `CC(C)(C)c1n[nH]c(=S)n(N)c1=O`, the result in test [1], in test [3] and in [6] was inactive. Also, the Potency entry in test [2], in test [4], in test [5], in test [7] and in [8] was “inactive” each time.
`CCOC(=O)c1ccc(OC(=O)CCCCCN=C(N)N)cc1`: the molecule was classed as inactive in test [1], in [3], in test [9] and in test [6]. Also, the Potency entry in test [2], in test [4] and in test [7] was “inactive” in each case.
Take `CCNC(=O)C1CC(C)CCC1C(C)C` (centres undefined): the molecule was classed as inactive in test [1], in [3] and in test [6]. Besides, the Potency result in test [2], in test [4], in test [5], in test [7] and in test [8] was “inactive” throughout.
In the case of `BrCCCCCBr`, the call in test [1], in test [3] and in [6] was inactive. Further, the Potency entry in [2], in test [4], in [5], in test [7] and in [8] was “inactive” each time.
As for `C[C@H](N)[C@H](O)c1cccc(O)c1`, the molecule was called inactive in test [1], in [3], in test [9] and in test [6]. Further, the Potency result in test [2], in [4], in test [7] and in test [8] was “inactive” each time.
Regarding `CCCCCCOC(=O)CC`, the molecule was classed as inactive in test [1], in test [3] and in [6]. Besides, the Potency entry in test [2], in [4], in [5], in test [7] and in test [8] was “inactive” in each case.
Take `CC(C)OC(=O)CCCCC(=O)OC(C)C`: the call in [1], in test [3] and in [6] was inactive. Further, the Potency result in test [2], in test [4], in test [5] and in [7] was “inactive” throughout.
For the molecule `O=C(/N=N/C(=O)OCc1ccccc1)OCc1ccccc1`, the molecule was classed as inactive in test [1], in [3] and in test [6]. Also, the Potency entry in test [2], in test [4], in [5], in [7] and in [8] was “inactive” each time.
For the molecule `CCOCCOC(=O)/C=C/c1ccc(OC)cc1`, the molecule was called inactive in test [1], in test [3] and in test [6]. Besides, the Potency entry in test [2], in test [4], in [7] and in test [8] was “inactive” each time. The Potency in [5] is 11.9 µM (active).
On to `O=S(O)(O)=S`, for which the cytotoxicity increase in [1] is 4.07% [at 6.97 µM]. In addition, the values for the activity change, negative = cytotoxicity in test [2] and in test [6] were 6.4% [at 8.39 µM] and 0.217% [at 8.39 µM], respectively. In addition, the viability change, negative = cytotoxic in test [3] is -0.767% [at 8.39 µM]; in test [7], -0.643% [at 8.39 µM]. The activity change, negative = inhibition in test [4] is 19% [at 8.39 µM]; in test [5], 3.04% [at 8.39 µM].
In the case of `CCOc1cc(NC(C)=O)ccc1C(=O)OC`, the call in test [1], in test [3], in test [9] and in [6] was inactive. The Potency entry in test [2], in test [4], in [7] and in [8] was “inactive” throughout.
In the case of `CC1(C)S[C@@H]2[C@H](N=CN3CCCCCC3)C(=O)N2[C@H]1C(=O)O`, the call in test [1], in test [3], in [9] and in test [6] was inactive. For the same molecule, the Potency result in test [2], in test [4], in test [7] and in [8] was “inactive” in each case.
With `CC(=O)c1ccc2c(c1)Cc1ccccc1-2`, the outcome in test [1], in test [3] and in test [6] was inactive. In addition, the Potency result in test [2], in [4], in test [7] and in test [8] was “inactive” throughout.
In the case of `CN=C(NC#N)Nc1ccc(C2=NNC(=O)CC2C)cc1` (centres undefined), the molecule was classed as inactive in test [1], in test [3], in [9] and in [6]. Also, the Potency result in test [2], in [5] and in test [7] was “inactive” each time.
Turning to `C=C(C)C(=O)OCCOP(=O)(O)OCCOC(=O)C(=C)C`, the molecule was called inactive in test [1], in test [3] and in [6]. Besides, the Potency entry in test [2], in test [4] and in test [7] was “inactive” each time.
Consider `C=C1CC/C=C(\C)CC[C@@H]2[C@@H]1CC2(C)C`, for which the call in test [1], in test [3] and in test [6] was inactive. Also, the Potency result in [2], in [4], in test [7] and in test [8] was “inactive” in each case.
As to `O=C(NCCN1CCOCC1)c1ccc(Cl)cc1`, the outcome in test [1], in test [3], in test [9] and in [6] was inactive. Also, the Potency result in [2], in [7] and in test [8] was “inactive” throughout.
Turning to `CCCCCCCCCCl`, the call in test [1], in [3] and in [6] was inactive. For the same molecule, the Potency result in test [2], in test [5] and in test [7] was “inactive” in each case.
For `O=C(NCC(O)CO)c1c(I)c(C(=O)NCC(O)CO)c(I)c(N(CCO)C(=O)CO)c1I` (centres undefined), the molecule was classed as inactive in test [1], in test [3], in test [9] and in [6]. The Potency result in test [2], in [5], in [7] and in test [8] was “inactive” throughout.
For the molecule `Nc1nnc(-c2cccc(Cl)c2Cl)c(N)n1`, the outcome in test [1], in [3], in test [9] and in [6] was inactive. The Potency result in test [2], in [5], in test [7] and in test [8] was “inactive” each time.
